PubChem BioAssay (NCI)
This is part of a sample that, as a whole, favours compounds with a hit. Of some 83,000 tested, about 20% had one in any assay.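 Cells were grown in 96-well plates and exposed to the test compound at a single concentration for 48 hours; results are reported as percent growth, with values below 10 considered active.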 Values without a mark were called inactive. Active and inactive are the calls of the source.

Tests used:
Experiment in all cases: NCI-60 one-dose screen, 48 h (100 = growth as untreated, 0 = no growth, -100 = all killed)
Settings in all cases: 10 µM unless noted
[1] = tested on: NCI-H23 lung
[2] = tested on: NCI-H226 lung
[3] = tested on: NCI-H322M lung
[4] = tested on: HOP-62 NSCLC
[5] = tested on: NCI-H460 lung
[6] = tested on: HOP-92 NSCLC
[7] = tested on: NCI-H522 lung
[8] = tested on: A549/ATCC NSCLC
[9] = tested on: 786-0 renal
[10] = tested on: COLO 205 colon
[11] = tested on: DU-145 prostate
[12] = tested on: K-562 leukemia
[13] = tested on: MALME-3M melanoma
[14] = tested on: MDA-MB-231 breast
[15] = tested on: RXF 393 renal
[16] = tested on: SF-268 CNS
[17] = tested on: SF-295 CNS
[18] = tested on: SF-539 CNS
[19] = tested on: UACC-257 melanoma
[20] = tested on: M14 melanoma

Row | Structure (SMILES) | growth [1] | growth [2] | growth [3] | growth [4] | growth [5] | growth [6] | growth [7] | growth [8] | growth [9] | growth [10] | growth [11] | growth [12] | growth [13] | growth [14] | growth [15] | growth [16] | growth [17] | growth [18] | growth [19] | growth [20]
1 | c1cc2ccc3cc2cc1CNCCN1CCNCc2ccc4ccc(cc4c2)CNCCN(CCNC3)CCNCc2ccc3ccc(cc3c2)CNCC1 | -7% (active) | 6.46% (active) | 56.3% | 60.3% | 16.1% | -17.9% (active) | 0.768% (active) | 2.2% (active) | 89.7% | -32.7% (active) | -10.1% (active) | 12.6% | -13% (active) | -23.7% (active) | 11.4% | -13.6% (active) | 66.8% | -41% (active) | 100% | 96.3%
2 | Fc1ccc(NC(=S)c2ccccc2)cc1 | 104% | 99.1% | 106% | 113% | 107% | 86.5% | 96.3% | 98.8% | 99.5% | 113% | 106% | 105% | 96.2% | 102% | 109% | 99% | 95.8% | 97.6% | 98.9% | 100%
3 | C=C(C)[C@@H]1CC[C@]2(C(=O)NCCNCCNCCN)CC[C@]3(C)[C@H](CC[C@@H]4[C@@]5(C)CCC(=O)C(C)(C)[C@@H]5CC[C@]43C)[C@@H]12 | -35.2% [100 µM] (active) | 74.3% [100 µM] | -81.1% [100 µM] (active) | 43.1% [100 µM] | -90.9% [100 µM] (active) | -65.2% [100 µM] (active) | -69.7% [100 µM] (active) | -76.5% [100 µM] (active) | -84.5% [100 µM] (active) | -47.5% [100 µM] (active) | -56.7% [100 µM] (active) | -17% [100 µM] (active) | -72.8% [100 µM] (active) | -92.4% [100 µM] (active) | -71.9% [100 µM] (active) | -38.7% [100 µM] (active) | -54.5% [100 µM] (active) | -92.7% [100 µM] (active) | -10.7% [100 µM] (active) | -62.8% [100 µM] (active)
4 | CC(C)c1ccc(/C=N/N=C(N)N)cc1 | 80.7% | 93.2% | 106% | 84.3% | 91.1% | 24.1% | 66.7% | 88.8% | 93.4% | 59.8% | 98.9% | 19.9% | 88.4% | 89.3% | 89.4% | 88.5% | 67% | 91.8% | 77% | 84.9%
5 | O=C(C[n+]1ccn(CC(OCc2ccc(Cl)cc2Cl)c2ccc(Cl)cc2Cl)c1)c1ccc(F)cc1 (stereo not given) | -87.8% (active) | -76.4% (active) | -89.3% (active) | -91.3% (active) | -86.1% (active) | -87.5% (active) | -82.2% (active) | 29.9% | -94.3% (active) | -84.8% (active) | -93.1% (active) | -17.2% (active) | -84.8% (active) | -96.7% (active) | -94.2% (active) | -93.3% (active) | -90.2% (active) | -91.9% (active) | -89.6% (active) | -97.3% (active)
6 | C=C(C)[C@@H]1CC[C@]2(C)[C@H](CC=C3[C@@H]4[C@@H](C)[C@H](C)CC[C@]4(C(N)=O)CC[C@]32C)[C@@]1(C)CCC#N | 6.47% [100 µM] (active) | -22.2% [100 µM] (active) | 0.378% [100 µM] (active) | -1.03% [100 µM] (active) | -38.4% [100 µM] (active) | -37.7% [100 µM] (active) | -6.12% [100 µM] (active) | 9.82% [100 µM] (active) | -36.5% [100 µM] (active) | -78.9% [100 µM] (active) | -0.419% [100 µM] (active) | 7.42% [100 µM] (active) | -65.5% [100 µM] (active) | -55.4% [100 µM] (active) | -72.2% [100 µM] (active) | 15.2% [100 µM] | 5.51% [100 µM] (active) | -63.1% [100 µM] (active) | -11.4% [100 µM] (active) | -3.77% [100 µM] (active)
7 | Nc1nnc(CSc2nnc3n(Cc4ccccc4)c(=O)c4c5c(sc4n23)CCCC5)s1 | 88.5% | 90.6% | 111% | 99.2% | 15.4% | 70.6% | 66.8% | 95.1% | 93.3% | 77.4% | 110% | 64.1% | 116% | 76.5% | 93.2% | 41.2% | 276% | 105% | 98.5% | 104%
8 | CCCCOC(=O)c1cccc([N+](=O)[O-])c1 | 101% | 104% | 106% | 109% | 107% | 99.8% | 92.7% | 107% | 112% | 115% | 117% | 144% | 117% | 121% | 111% | 110% | 101% | 105% | 93.6% | 105%
9 | CCOC(CNC(=O)c1cccc([N+](=O)[O-])c1)OCC | 85.7% | 89.8% | 109% | 108% | 101% | 96.7% | 64.2% | 83.7% | 101% | 108% | 100% | 94% | 96.8% | 92.9% | 65.7% | 93.6% | 91.2% | 96.9% | 83.2% | 98.7%
10 | C=C1C(=O)O[C@H]2[C@H]1CC/C(COC(=O)NCc1ccc(Cn3c(=O)sn(-c4ccc(Cl)cc4)c3=O)cc1)=C\CC[C@@]1(C)O[C@@H]21 | 94.9% | 87.4% | 104% | 106% | 101% | 45.5% | -8.38% (active) | 95.9% | 70.8% | 24% | 18.1% | 6.2% (active) | 65.2% | 54.7% | 62% | 83.7% | 99.5% | 90.8% | 72.9% | 59.2%
11 | O=C(CCN1CCCCC1)c1ccc2ccccc2c1 | 103% | 92.2% | 98.4% | 108% | 103% | 92.8% | 93.5% | 102% | 111% | 112% | 98.6% | 111% | 106% | 102% | 102% | 98.2% | 99.4% | 108% | 98.5% | 107%
12 | O=C1COCCN1c1ccc(Nc2nc(Cl)nc(N3CCOCC3)n2)cc1 | 96.5% | 87.5% | 93.3% | 97.9% | 108% | 85.8% | 68.2% | 95.8% | 104% | 102% | 102% | 100% | 96.3% | 103% | 92.4% | 99.4% | 94.4% | 96.5% | 98.2% | 98.2%
13 | Cc1ccc(Cn2c(O)c(N=NC(=O)c3ccc(S(N)(=O)=O)cc3)c3ccccc32)cc1 | 101% | 93.9% | 99.1% | 106% | 104% | 106% | 97.3% | 93.8% | 105% | 115% | 107% | 99.2% | 97.1% | 97.2% | 91.2% | 98.6% | 101% | 108% | 98% | 112%
14 | CCN(CC)CCCC(C)Nc1ccnc2cc(Cl)c(SCc3ccccc3)cc12 (stereo not given) | -17.1% (active) | 24.2% | -28.9% (active) | -72.2% (active) | -54.9% (active) | -43.1% (active) | -69.6% (active) | -23.1% (active) | -93.3% (active) | -89.5% (active) | 25.4% | -51.1% (active) | -77.3% (active) | -78.5% (active) | -91.1% (active) | -66.3% (active) | -81.7% (active) | -89.5% (active) | -79.2% (active) | -88.2% (active)
15 | COC(=O)[C@@H](NC(=O)NC(=O)NC(=O)CI)C(C)C | 93.8% | 85.1% | 103% | 86.3% | 89.3% | -17.7% (active) | -85.9% (active) | 94.6% | -25.1% (active) | 38.6% | 106% | 15.2% | -46.4% (active) | 72.5% | 83.3% | 95.8% | 95.3% | 92.7% | 87.1% | 85.8%
